This passage reports growth results from PubChem BioAssay (NCI).

Structures are written as SMILES. The panel holds about 83,000 compounds, 20% with a hit somewhere; the sample as a whole holds those more often.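 Growth was measured after 48 h exposure to one concentration of compound in 96-well plates. Values under 10 count as active.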 Values without a mark were called inactive. The source made the active and inactive calls.

Assay in all cases: NCI-60 one-dose screen, 48 h (100 = growth as untreated, 0 = no growth, -100 = all killed)
What all share (details): 10 µM unless noted

Assay [1] deals with K-562 leukemia.
For assay [2], the system named is MALME-3M melanoma.
The subject of assay [3] is MDA-MB-231 breast.
The test system of assay [4] is RXF 393 renal.
Assay [5] deals with SF-268 CNS.
In assay [6] the test system is SF-295 CNS.
The test system of assay [7] is SF-539 CNS.
Assay [8] has as its system UACC-257 melanoma.
Assay [9] concerns M14 melanoma.
Assay [10] deals with HCT-15 colon.
The subject of assay [11] is HT29 colon.
For assay [12], the system named is SNB-75 CNS.
Assay [13] concerns SNB-19 CNS.
Assay [14] concerns U251 CNS.
Assay [15] has as its system SK-MEL-5 melanoma.
Assay [16] has as its system UACC-62 melanoma.
Assay [17] deals with SK-MEL-28 melanoma.
Assay [18] relates to SK-MEL-2 melanoma.
The subject of assay [19] is PC-3 prostate.
The subject of assay [20] is LOX IMVI melanoma.

Consider `Cc1c(C)c(N2C(=O)C=CC2=O)c(C)c(C)c1N1C(=O)C=CC1=O`, for which the growth in assay [1] is 77.8%; in assay [2], 126%; in assay [3] it was 114%; in [4], 54.7%; in assay [5], 110%; in [6], 109%. In addition, the growth in [7] is 114%; in assay [8] it was 75.6%; in assay [9], 86.5%; in assay [10], 117%; in assay [11] it was 110%; in [12], 101%. The growth in [13] was 97.3%; in [14], 112%; in assay [15] it was 109%; in assay [16] it was 106%; in [17], 81.6%; in assay [18], 109%.
`O=C(CN1CCCCC1)Sc1nnc2sc3ccccc3n12`: the growth in assay [1] is 99.6%; in assay [2], 97.5%; in [3] it was 97.4%; in assay [4], 108%; in assay [5], 102%; in assay [6], 110%. Also, the growth in assay [7] is 101%; in assay [8] it was 102%; in assay [9] it was 98%; in [10], 112%; in [11], 118%; in [12], 74.6%. Moreover, the growth in [14] is 98.5%; in assay [19], 93%; in assay [15] it was 99.2%; in assay [16] it was 107%; in [20] it was 103%; in assay [17], 120%. Further, the growth in [18] was 109%.
As to `Cc1ccccc1NC(=O)c1cc2ccccc2cc1O`, the growth in assay [1] was 10.9%; in assay [2] it was -6.19% (active); in [3], 70.6%; in [4], 22.2%; in [5], 21.1%; in assay [6], 86.4%. Also, the growth is 64.4% in [7]; 68.1% in [8]; 58.1% in assay [9]; 48.5% in assay [10]; 111% in assay [11]; 76.8% in assay [12]. Further, the growth in assay [13] was 61.9%; in assay [14] it was 25.9%; in assay [15] it was 17.8%; in assay [16], 14.2%; in assay [17] it was 38.6%; in [18], 33%.
With `N#Cc1c(N)[nH]c(S)c1C#N`, the growth was 100% in assay [1]; 107% in assay [2]; 99.3% in assay [3]; 113% in assay [4]; 108% in assay [5]; 87.7% in assay [6]. In addition, the growth in assay [7] is 97.9%; in [8] it was 99.9%; in assay [9], 100%; in [10], 100%; in assay [11], 99.9%; in assay [12], 97.2%. Also, the growth is 101% in [14]; 87.9% in [19]; 96.9% in assay [15]; 94.9% in assay [16]; 102% in [20]; 113% in [17]. Moreover, the growth in assay [18] is 92%.
With `COc1ccc2c(c1)C(=O)c1c-2c(OCCN(C)C)nc2cc(OC)ccc12`, the growth was -47.7% (active) in assay [1]; -39.9% (active) in [2]; 1.22% (active) in assay [3]; -8.64% (active) in assay [4]; 35.7% in assay [5]; 31.8% in assay [6]. Besides, the growth in assay [7] is 15%; in assay [8], 20.5%; in assay [9] it was 11.6%; in [10], -63.4% (active); in [11], -43.6% (active); in assay [12], 31.6%. For the same compound, the growth in [14] is -68.7% (active); in [19], 10.1%; in assay [15], -48.6% (active); in assay [16] it was 7.14% (active); in assay [20], -89.2% (active); in assay [17] it was 29.7%. For the same compound, in assay [18], the growth is 30.9%.
With `CCC(C)CC(C)C(=O)c1c(O)ccn(OC)c1=O` (stereo not given), the growth was 69.3% in assay [1]; 80.7% in assay [2]; 61.7% in assay [3]; 72.5% in assay [4]; 54.2% in assay [5]; 87.1% in assay [6]. Besides, the growth in [7] is 63.2%; in assay [8] it was 97.7%; in [9] it was 71.1%; in assay [10], 29.9%; in assay [11] it was 124%; in assay [12], 88%. Besides, the growth is 78% in [13]; 60.6% in assay [14]; 84% in assay [15]; 92.3% in assay [16]; 77.6% in assay [17]; 102% in [18].
For the compound `C[C@]12CC[C@@H]3c4ccc(O)c([N+](=O)[O-])c4CC[C@H]3[C@@H]1CC[C@@H]2NS(=O)(=O)c1cccc(Br)c1`, the growth in assay [1] is 8.39% (active); in [2], 31.1%; in [3], 26.7%; in [4], 10.4%; in assay [5], 36.2%; in assay [6], 53.2%. Moreover, the growth in assay [7] is 67.5%; in assay [8], 49.1%; in assay [9], 43.4%; in [10] it was 26.7%; in [11], 68.1%; in [12] it was 47.2%. The growth in [13] is 50.6%; in [19] it was 15.9%; in assay [15], 25.6%; in [16] it was 35.4%; in assay [17], 49.6%.
Take `COc1ccc(Cn2c(NCCCN(C)C)nc(=O)n(Cc3ccc(F)cc3)c2=O)cc1`: the growth in [1] was 87.9%; in [2], 87.9%; in assay [3] it was 81.4%; in assay [4], 83.7%; in assay [5], 83.7%; in [6], 96.2%. Besides, the growth in assay [7] is 108%; in [8], 92.4%; in [9], 97.9%; in assay [10] it was 107%; in assay [11], 95.9%; in assay [12], 81.4%. The growth in assay [13] was 104%; in [19], 80.3%; in [15], 97.8%; in [16], 97%; in [17] it was 100%.
